{
  "source": "PubChem BioAssay AID2284353",
  "about": "(EPA ToxCast)",
  "note": "Inconclusive results are not listed. Calls of active or inactive are those of the source. How the source made its calls: active means hit-call score of the fitted dose curve at least 0.9, where 1 is the maximum; inconclusive means response in the unintended direction; inactive means score below 0.9.",
  "data": [
    {"test_system": "Japanese medaka Peroxisome Proliferator-activated Receptor gamma (PPARg), gene 100304459", "assay": "ATG_jmPPARg_EcoTox2: Attagene TRANS-FACTORIAL EcoTox-2 HepG2 Assay for Japanese medaka Peroxisome Proliferator-activated Receptor gamma (PPARg)", "procedure": "ATG_EcoTox2 is a cell-based, multiplexed assay created by modifying the existing Attagene TRANS-FACTORIAL system to include a panel of nuclear receptors from some or all the following species: human (Homo sapiens), african clawed frog (Xenopus laevis), rainbow trout (Oncorhynchus mykiss), japanese medaka (Oryzias latipes), and zebrafish (Danio rerio). The ECOTOX2-FACTORIAL format uses HepG2, a human liver cell line, with measurements taken at 24 hours after chemical dosing in a 24-well plate. ATG_jmPPARg_EcoTox2 is one of 29 assay components calculated in the ATG_EcoTox2 assay. It is designed to make measurements of mRNA induction, a form of inducible reporter, as detected with fluorescence intensity signals by Reverse transcription polymerase chain reaction (RT-PCR) and Capillary electrophoresis technology.The assay endpoint ATG_jmPPARg_EcoTox2 was analyzed in the positive analysis fitting direction relative to DMSO as the negative control and baseline of activity. Using a type of inducible reporter, measures of mRNA for gain-of-signal activity can be used to understand the reporter gene at the transcription factor-level as they relate to the gene PPARg. Furthermore, this assay endpoint can be referred to as a primary readout, because this assay has produced multiple assay endpoints where this one serves a reporter gene function. To generalize the intended target to other relatable targets, this assay endpoint is annotated to the nuclear receptor intended target family, where the subfamily is non-steroidal.\nHuman liver HepG2 cells are transiently transfected with multiple reporter transcription units (MRTUs) in 6-well plates using FuGene 6 reagent (Roche; 3 ml FuGene/1 mg DNA). The MRTU constructs are regulated by a cis-regulating element (promoter). Each RTU expresses a GAL4-UAS that regulates the transcription of a nearby target reporter gene sequence. A major difference between the CIS and TRANS system is that in CIS activities of endogenous TFs are measured, whereas the TRANS assay evaluates changes in activities of exogenous, chimeric NR-Gal4 proteins. […] At the end of 24 hour incubation, total RNA was isolated using TriZol reagent (Invitrogen). The isolated RNA is then reverse-transcribed using oligo(dT) primer and Mo-MLV reverse transcriptase (Invitrogen) with DNAse I (Ambion) treatment for 30 min. The one-tenth of the produced cDNA was amplified by PCR using Taq DNA polymerase (Invitrogen) and two reporter sequence-specific primers. The PCR products were fluorescently labeled by primer extension with 6-arboxyfluorescein (6-FAM) 5'-labeled reporter sequence-specific primer (2 min at 95 C, 20 s at 68 C and 10 min at 72 C) and these products were digested with 5U of HpaI (New England Biolabs) for 2h at 37 C. The fragments were purified using Qiaquick PCR columns (Qiagen), analyzed on an ABI 3130xL genetic analyzer (Applied Biosystems) with peak positions identified by using a set of X-rhodamine (ROX)-labeled MapMarker1000 molecular weight standards (BioVentures). The raw capillary electrophoresis data was processed using Attagraph software (Attagene).", "values": [
      {"smiles": "Cc1nc(-c2ccc(C(F)(F)F)cc2)sc1C(=O)NCc1ccc(OC(C)(C)C(=O)O)cc1", "AC50": "20.9 µM (active)"},
      {"smiles": "Cc1ccc(C)c(OCCCC(C)(C)C(=O)O)c1", "outcome": "inactive"},
      {"smiles": "CN(CCOc1ccc(CC2SC(=O)NC2=O)cc1)c1ccccn1", "note": "(stereo not drawn)", "outcome": "inactive"},
      {"smiles": "C[C@]12C=CC(=O)C=C1CC[C@@H]1[C@@H]2C(=O)C[C@@]2(C)[C@H]1CC[C@]2(O)C(=O)CO", "outcome": "inactive"},
      {"smiles": "C=C(c1ccc(C(=O)O)cc1)c1cc2c(cc1C)C(C)(C)CCC2(C)C", "AC50": "5.55 µM (active)"},
      {"smiles": "CC(C)OC(=O)C(C)(C)Oc1ccc(C(=O)c2ccc(Cl)cc2)cc1", "outcome": "inactive"},
      {"smiles": "Cc1c(C)c2c(c(C)c1O)CCC(C)(COc1ccc(CC3SC(=O)NC3=O)cc1)O2", "note": "(stereo not drawn)", "outcome": "inactive"},
      {"smiles": "CC(c1cc2ccccc2s1)N(O)C(N)=O", "note": "(stereo not drawn)", "outcome": "inactive"}
    ]}
  ]
}
